Experimental data from the supplement of paper PMC10849652.
Of roughly 8,800 targets only a part is listed; those with a hit were picked by preference. About 0.5% of all pairs of compound and target were hits.

compound: c1cn2cc(-c3ccc4cn[nH]c4c3)nc(Nc3ccc(N4CCOCC4)cc3)c2n1 [entospletinib]; assay: log2 fold change, soluble protein after heating vs DMSO (PISA); higher = thermal stabilisation; K562 lysate, 10 uM; active = over 0.2 and 3.5 SD of the protein, either way, in both replicates (recomputed)
How it was run: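 Thermal stability, expressed as log-two fold change relative to solvent controls, is given from duplicates. Crude K562 extract in PBS pH 7.4 with 1 mM MgCl2, at 1 mg/mL protein, was treated with 10 μM compound for 30 min and heated in aliquots for 3 min across 48°C-58°C. After pooling, adjustment to 0.5% NP-40 at 4°C and centrifugation at 21,000xg for 90 min, supernatant protein was measured by TMTpro 16plex LC-MS/MS with channel sums equalised.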

Sequence of UniProt Q8IZP0 (Q8IZP0 whole entry, looked up): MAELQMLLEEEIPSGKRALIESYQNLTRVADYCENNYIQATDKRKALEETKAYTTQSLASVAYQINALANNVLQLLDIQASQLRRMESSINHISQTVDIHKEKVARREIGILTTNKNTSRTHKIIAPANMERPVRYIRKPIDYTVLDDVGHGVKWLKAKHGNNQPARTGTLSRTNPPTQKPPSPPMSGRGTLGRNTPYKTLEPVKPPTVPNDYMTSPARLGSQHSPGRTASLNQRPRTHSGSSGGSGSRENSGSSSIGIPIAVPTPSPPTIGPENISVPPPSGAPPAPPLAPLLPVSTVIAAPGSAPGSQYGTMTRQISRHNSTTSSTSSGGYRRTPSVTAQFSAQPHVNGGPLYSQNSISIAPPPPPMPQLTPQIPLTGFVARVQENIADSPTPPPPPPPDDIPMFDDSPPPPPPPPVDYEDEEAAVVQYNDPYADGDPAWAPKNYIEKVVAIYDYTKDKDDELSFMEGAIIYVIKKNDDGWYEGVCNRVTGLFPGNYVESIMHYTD
Sequence of UniProt P35611 (P35611 whole entry, looked up): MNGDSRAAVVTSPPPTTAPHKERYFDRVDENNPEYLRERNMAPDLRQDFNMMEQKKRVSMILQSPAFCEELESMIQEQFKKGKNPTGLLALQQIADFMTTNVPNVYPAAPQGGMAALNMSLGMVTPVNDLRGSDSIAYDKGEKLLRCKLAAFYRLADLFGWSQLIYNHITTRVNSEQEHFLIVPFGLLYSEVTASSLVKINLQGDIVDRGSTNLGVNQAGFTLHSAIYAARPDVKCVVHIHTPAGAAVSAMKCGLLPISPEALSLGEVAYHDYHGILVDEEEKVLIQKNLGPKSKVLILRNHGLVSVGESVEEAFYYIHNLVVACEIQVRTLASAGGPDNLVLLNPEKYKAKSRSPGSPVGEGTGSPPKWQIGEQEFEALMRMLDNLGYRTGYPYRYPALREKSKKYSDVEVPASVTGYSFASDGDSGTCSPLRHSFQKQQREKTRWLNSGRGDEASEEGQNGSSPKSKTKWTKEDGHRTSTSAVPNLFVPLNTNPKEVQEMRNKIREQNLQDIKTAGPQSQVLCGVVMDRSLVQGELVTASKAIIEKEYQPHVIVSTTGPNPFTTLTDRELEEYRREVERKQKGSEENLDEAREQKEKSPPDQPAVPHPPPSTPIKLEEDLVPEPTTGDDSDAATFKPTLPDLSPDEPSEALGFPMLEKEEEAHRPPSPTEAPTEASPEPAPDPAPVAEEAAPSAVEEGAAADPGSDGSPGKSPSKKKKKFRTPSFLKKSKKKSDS
Sequence of UniProt P00352 (P00352 whole entry, looked up): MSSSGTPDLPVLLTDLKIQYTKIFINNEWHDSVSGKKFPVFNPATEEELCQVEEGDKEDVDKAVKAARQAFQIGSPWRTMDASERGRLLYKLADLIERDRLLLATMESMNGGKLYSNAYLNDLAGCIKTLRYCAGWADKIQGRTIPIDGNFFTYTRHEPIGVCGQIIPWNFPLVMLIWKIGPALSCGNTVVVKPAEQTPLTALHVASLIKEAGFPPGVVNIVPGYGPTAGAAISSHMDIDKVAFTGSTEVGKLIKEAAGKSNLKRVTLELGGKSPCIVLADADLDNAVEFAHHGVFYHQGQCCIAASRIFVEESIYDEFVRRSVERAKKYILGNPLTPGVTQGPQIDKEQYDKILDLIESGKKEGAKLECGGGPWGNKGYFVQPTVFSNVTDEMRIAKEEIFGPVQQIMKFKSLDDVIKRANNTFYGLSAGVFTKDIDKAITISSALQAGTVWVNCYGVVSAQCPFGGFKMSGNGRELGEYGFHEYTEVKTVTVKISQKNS
Sequence of UniProt Q15067 (Q15067 whole entry, looked up): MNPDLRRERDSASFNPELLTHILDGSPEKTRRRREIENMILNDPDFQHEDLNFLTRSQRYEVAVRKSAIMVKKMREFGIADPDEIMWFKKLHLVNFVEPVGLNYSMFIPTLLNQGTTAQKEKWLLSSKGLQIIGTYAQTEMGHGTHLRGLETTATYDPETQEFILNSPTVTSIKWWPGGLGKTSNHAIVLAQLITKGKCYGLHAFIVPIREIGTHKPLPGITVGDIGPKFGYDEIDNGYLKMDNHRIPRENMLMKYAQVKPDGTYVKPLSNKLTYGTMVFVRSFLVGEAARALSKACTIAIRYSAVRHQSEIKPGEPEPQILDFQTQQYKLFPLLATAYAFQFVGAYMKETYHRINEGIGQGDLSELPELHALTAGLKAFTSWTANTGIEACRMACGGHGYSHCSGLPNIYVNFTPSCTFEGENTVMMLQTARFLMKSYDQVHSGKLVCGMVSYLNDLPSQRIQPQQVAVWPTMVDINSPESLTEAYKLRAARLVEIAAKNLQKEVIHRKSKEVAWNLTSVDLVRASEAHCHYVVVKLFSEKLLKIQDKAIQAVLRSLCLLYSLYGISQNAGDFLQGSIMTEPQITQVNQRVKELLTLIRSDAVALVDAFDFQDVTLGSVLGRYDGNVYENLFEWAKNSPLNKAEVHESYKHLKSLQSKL
Sequence of UniProt P53396 (P53396 whole entry, looked up): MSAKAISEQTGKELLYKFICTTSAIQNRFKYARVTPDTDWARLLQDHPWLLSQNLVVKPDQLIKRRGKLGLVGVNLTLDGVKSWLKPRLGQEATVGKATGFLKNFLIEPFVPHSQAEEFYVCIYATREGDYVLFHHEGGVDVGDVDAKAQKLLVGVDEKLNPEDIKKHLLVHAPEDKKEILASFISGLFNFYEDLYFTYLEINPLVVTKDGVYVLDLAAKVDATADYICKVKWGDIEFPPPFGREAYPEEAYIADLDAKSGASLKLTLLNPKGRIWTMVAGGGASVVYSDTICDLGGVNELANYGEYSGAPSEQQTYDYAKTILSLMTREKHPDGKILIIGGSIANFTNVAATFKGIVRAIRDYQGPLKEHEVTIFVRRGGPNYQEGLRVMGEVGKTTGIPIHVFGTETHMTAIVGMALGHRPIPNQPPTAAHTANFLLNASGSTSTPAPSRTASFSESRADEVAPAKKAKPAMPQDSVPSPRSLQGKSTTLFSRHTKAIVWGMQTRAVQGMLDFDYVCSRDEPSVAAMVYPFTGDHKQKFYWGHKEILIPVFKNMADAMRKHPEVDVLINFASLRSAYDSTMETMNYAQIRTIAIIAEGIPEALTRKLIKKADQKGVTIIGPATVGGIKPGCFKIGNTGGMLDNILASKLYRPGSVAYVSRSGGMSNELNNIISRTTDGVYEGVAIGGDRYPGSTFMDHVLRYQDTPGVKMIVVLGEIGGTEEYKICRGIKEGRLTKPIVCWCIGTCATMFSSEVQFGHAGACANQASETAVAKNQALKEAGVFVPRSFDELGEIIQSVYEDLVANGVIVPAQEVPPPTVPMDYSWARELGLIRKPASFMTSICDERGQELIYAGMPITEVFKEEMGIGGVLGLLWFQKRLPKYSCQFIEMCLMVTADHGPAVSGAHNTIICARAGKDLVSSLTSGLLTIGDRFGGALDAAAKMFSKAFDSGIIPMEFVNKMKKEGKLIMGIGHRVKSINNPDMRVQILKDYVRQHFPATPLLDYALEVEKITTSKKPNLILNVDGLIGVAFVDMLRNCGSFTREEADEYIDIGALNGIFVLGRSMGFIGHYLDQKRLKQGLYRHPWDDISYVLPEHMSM
Sequence of UniProt Q9BTT0 (Q9BTT0 whole entry, looked up): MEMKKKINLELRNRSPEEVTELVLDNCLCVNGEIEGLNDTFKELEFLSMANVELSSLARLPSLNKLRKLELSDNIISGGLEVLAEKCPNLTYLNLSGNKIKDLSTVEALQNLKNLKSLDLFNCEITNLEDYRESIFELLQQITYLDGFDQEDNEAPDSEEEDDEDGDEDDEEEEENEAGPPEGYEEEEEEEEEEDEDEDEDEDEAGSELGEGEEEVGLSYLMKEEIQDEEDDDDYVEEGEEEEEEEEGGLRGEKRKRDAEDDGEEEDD
Sequence of UniProt Q9BRQ8 (Q9BRQ8 whole entry, looked up): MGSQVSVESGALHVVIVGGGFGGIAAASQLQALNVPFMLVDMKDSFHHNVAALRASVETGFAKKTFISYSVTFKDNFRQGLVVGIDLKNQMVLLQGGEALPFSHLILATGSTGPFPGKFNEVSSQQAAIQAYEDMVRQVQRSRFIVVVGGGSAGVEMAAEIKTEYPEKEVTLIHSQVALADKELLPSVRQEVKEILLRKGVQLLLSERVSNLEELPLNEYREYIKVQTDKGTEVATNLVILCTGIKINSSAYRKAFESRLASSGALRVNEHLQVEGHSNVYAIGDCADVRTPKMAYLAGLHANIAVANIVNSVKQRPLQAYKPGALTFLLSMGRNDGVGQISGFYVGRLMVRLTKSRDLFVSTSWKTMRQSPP
Sequence of UniProt Q7L211 (Q7L211 whole entry, looked up): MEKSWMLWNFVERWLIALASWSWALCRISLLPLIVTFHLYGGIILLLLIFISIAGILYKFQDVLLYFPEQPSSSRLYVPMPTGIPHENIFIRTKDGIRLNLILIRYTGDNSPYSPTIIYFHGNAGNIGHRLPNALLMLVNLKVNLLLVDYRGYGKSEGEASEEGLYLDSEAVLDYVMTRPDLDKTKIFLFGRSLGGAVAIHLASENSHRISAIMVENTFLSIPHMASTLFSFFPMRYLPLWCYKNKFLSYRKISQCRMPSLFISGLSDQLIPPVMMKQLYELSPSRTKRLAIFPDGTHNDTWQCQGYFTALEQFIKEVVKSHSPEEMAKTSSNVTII
Sequence of UniProt Q5VST6 (Q5VST6 whole entry, looked up): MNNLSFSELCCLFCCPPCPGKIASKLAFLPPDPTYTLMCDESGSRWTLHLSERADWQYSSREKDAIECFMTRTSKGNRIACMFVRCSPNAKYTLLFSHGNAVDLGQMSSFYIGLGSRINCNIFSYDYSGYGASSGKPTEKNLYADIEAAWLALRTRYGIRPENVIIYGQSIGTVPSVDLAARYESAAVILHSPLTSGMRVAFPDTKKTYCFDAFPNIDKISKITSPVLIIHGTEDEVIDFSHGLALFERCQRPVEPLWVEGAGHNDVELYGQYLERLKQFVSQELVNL
Sequence of UniProt Q9NRW3 (Q9NRW3 whole entry, looked up): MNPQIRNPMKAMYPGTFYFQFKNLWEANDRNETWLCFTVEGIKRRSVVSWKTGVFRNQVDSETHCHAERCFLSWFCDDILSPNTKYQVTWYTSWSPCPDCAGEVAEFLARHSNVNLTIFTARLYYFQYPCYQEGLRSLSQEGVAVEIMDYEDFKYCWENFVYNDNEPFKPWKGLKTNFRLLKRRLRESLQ

log2 fold change, inactive:
ALKBH1 (UniProt Q13686) -0.052
ARL15 (UniProt Q9NXU5) 0.014
ABI1 isoform 6 (UniProt Q8IZP0) -0.115
ANP32E isoform 3 (UniProt Q9BTT0) -0.095
ABHD13 (UniProt Q7L211) -0.12
ACTG1 (UniProt K7EM38) -0.453
ACACB (UniProt O00763) 0.088
ACLY isoform 2 (UniProt P53396) -0.047
ADD1 isoform 4 (UniProt P35611) 0.056
APOBEC3C (UniProt Q9NRW3) -0.007
ADD1 isoform 3 (UniProt P35611) -0.014
ALDH1A1 (UniProt P00352) 0.02
AIF1L (UniProt Q9BQI0) 0.116
ANKRD30A (UniProt Q9BXX3) -0.135
APOB (UniProt P04114) 0.05
ALKBH7 (UniProt Q9BT30) 0.151
AIFM2 (UniProt Q9BRQ8) 0.003
ABHD17B (UniProt Q5VST6) 0.2
ACOX1 isoform 2 (UniProt Q15067) -0.012
ADAR isoform 4 (UniProt P55265) 0.022
AP5B1 (UniProt Q2VPB7) 0.022
ANKRD30B (UniProt Q9BXX2) 0.025
AGO4 (UniProt Q9HCK5) -0.013
ABHD17A isoform 2 (UniProt Q96GS6) 0.043
ARHGEF2 (UniProt V9GYF0) 0.081
ARMCX5 (UniProt Q6P1M9) 0.088
AKAP8L (UniProt Q9ULX6) -0.019
ANKRD44 isoform 2 (UniProt Q8N8A2) -0.115
ABI1 isoform 9 (UniProt Q8IZP0) 0.018
